The values that follow come from PubChem BioAssay AID493248 (Broad Institute, 2011).

Among all 2,300 compounds or so, about 1,400 (61%) were called active. Not shown: some 7% with an inconclusive outcome. How the calls were made is not given here. The set was probably picked from earlier hits. Only a sample is shown. Potency and affinity values are given separately.

In the assay the target is FAD-linked sulfhydryl oxidase ALR (Homo sapiens) (UniProt P55789). Kind of assay: ALR-catalysed DTT oxidation blockers – biochemical, H2O2 detection, luminescence, cherry-pick, dose response (AID 493248). The conditions noted are these: purified ALR, H2O2 HRP-luminol luminescence; at 10 µM (top of the series).
Chain of FAD-linked sulfhydryl oxidase ALR (Homo sapiens) (P55789 whole entry, looked up): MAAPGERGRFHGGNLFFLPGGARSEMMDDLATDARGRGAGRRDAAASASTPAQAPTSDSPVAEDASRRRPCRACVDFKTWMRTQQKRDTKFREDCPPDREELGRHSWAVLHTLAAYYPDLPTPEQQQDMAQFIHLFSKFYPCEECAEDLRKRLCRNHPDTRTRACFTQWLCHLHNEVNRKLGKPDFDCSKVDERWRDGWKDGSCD
Take `Cc1ccc(-n2[nH]c(C)c(/C=N/NC(=O)c3ccc(O)cc3O)c2=O)cc1`: the activity change, negative = inhibition is -40.4%.
In the case of `NNC(=O)c1cc(O)c(O)c(O)c1`, the activity change, negative = inhibition turned out to be 8.57%.
Regarding `CCCc1cc(=O)[nH]c(SCc2cccnc2)n1`, the activity change, negative = inhibition is -44.3%.
With `CC1(C)CN(c2ccccc2)N(C(=O)c2ccc(F)cc2)C1=O`, the activity change, negative = inhibition was -46.1%.
For `COc1cc(/C=N/O)cc(Br)c1OC`, the activity change, negative = inhibition amounted to 21.8%.
Turning to `CCN(CC)CC(=O)c1ccc(-c2ccccc2)cc1`, the activity change, negative = inhibition was -34.7%.
`CCc1ccccc1Nc1ccc(C(=O)O)cc1N`: the activity change, negative = inhibition is -23%.
For `Oc1ccc(-c2cnns2)c(O)c1` the value was -104%.
With `N[C@@H](Cc1ccccc1)c1nnc(SCc2ccccc2Cl)o1` the figure was -33.5%.
For `O=C(O)c1cc([N+](=O)[O-])c(Sc2nc3ccccc3[nH]2)c([N+](=O)[O-])c1` the value was -46.4%; for `COc1cccc(NC(=O)c2c([N+](=O)[O-])cnn2C)c1`, -15.3%.
Take `Nc1ccccc1C(O)(Cc1ccccc1)c1ccccc1` (configuration not stated): the activity change, negative = inhibition is -3.4%.
Turning to `Fc1ccccc1Nc1n[nH]c(=S)s1`, the activity change, negative = inhibition is -40.4%.
For `COc1cc(/C=N/Nc2ccc([N+](=O)[O-])cn2)cc(OC)c1O`, the activity change, negative = inhibition was -73.9%.
For `CC(Nc1ccccc1)c1cc(Cl)ccc1O` (configuration not stated) the value was -48.4%; for `C=C(C)C(=O)Nc1ccc(NC(C)C)cc1`, 266%; for `COc1ccccc1N(Cc1ccccc1)S(=O)(=O)c1cc(C(=O)O)ccc1Cl`, -48.6%.
With `Cc1ccc2c(CN3CCC(C(N)=O)CC3)cc(=O)oc2c1C` the figure was -10.9%; with `CN(C)Cc1c(O)ccc2c3c(c(=O)oc12)CCCCC3`, 148%.
As to `Cn1ccnc1SCc1cn2ccccc2n1`, the activity change, negative = inhibition is -1.35%.
With `O=C(c1cc(-c2ccc(O)cc2)on1)N1CCN(c2ccccc2)CC1` the figure was 418%.
With `S=c1[nH]ncn1NCc1ccc(Cl)cc1Cl` the figure was -23.3%.
As to `Cc1cc(-c2n[nH]c(=S)n2/N=C/c2cccc([N+](=O)[O-])c2)n[nH]1`, the activity change, negative = inhibition is -55.9%.
For `COc1cc(/C=C2\SC(=S)N(NC(=O)c3cccnc3)C2=O)ccc1O`, the activity change, negative = inhibition was -97.7%.
`Cc1nnc(Nc2ccc3c(c2)OCO3)c2ccccc12`: the activity change, negative = inhibition is 20.5%.
As for `Cc1csc2nc(CSc3ccc(Cl)cc3)cn12`, the activity change, negative = inhibition is -28.1%.
With `c1ccc(Nc2c(-c3ccco3)nc3ccccn23)cc1` the figure was -67%; with `COc1ccc(-n2c(-c3ccc(OC)c(OC)c3)n[nH]c2=S)cc1`, -27%; with `CCN1CC(c2ccccc2)C(c2ccc(Cl)cc2)=N1` (configuration not stated), -26.4%.
As to `O=C(Nc1cccs1)Nc1ccccc1Cl`, the activity change, negative = inhibition was -59.6%.
On to `CN1c2ccccc2Sc2cc(N)ccc21`, for which the activity change, negative = inhibition is -71%.
With `CN(C)c1ccc(/C=N/OC(=O)Nc2ccccc2)cc1` the figure was -22.3%; with `O=C(O)C1C(c2ccccc2)C(C(=O)Oc2ccc(O)cc2)C1c1ccccc1` (configuration not stated), -97.2%.
On to `Fc1ccc(CN2C3=NCCN3c3ccccc32)cc1`, for which the activity change, negative = inhibition is -38.3%.
For `CCCCN1C2=NC(c3ccccc3)CN2c2ccccc21` (configuration not stated) the value was -14%; for `COc1cc(NC(=O)CN2C(=O)C(c3ccccc3)=NC2(C)C)cc(OC)c1`, -10%; for `CCN(CC)S(=O)(=O)c1ccc(NC(=O)c2c(-c3ccccc3)noc2C)cc1`, -1.33%.
`COc1cc(/C=N\NC(=O)c2ccc(Cn3cc(Br)c([N+](=O)[O-])n3)o2)cc(OC)c1O`: the activity change, negative = inhibition is -36.4%.
Consider `CC(C)CC1(C(=O)O)NC(c2ccccc2O)C2C(=O)N(C(C)C)C(=O)C21` (configuration not stated), for which the activity change, negative = inhibition was -7.77%.
For the compound `COc1ccc(CN2C(=O)C3C4C=CC(C4)C3C2=O)cc1` (configuration not stated), the activity change, negative = inhibition is 24.9%.
For `COc1ccc(NCc2ccc3c(c2)OCO3)cc1Cl` the value was -12.5%.
With `COc1ccc(CNc2ccccc2)cc1Br` the figure was -3.19%.
Consider `CCN(CC)c1ccc(NC(=O)CN2C(=O)CSc3ncccc32)c(C)c1`, for which the activity change, negative = inhibition is -11.2%.
With `Cc1cc2nc3ccc(N(C)C)cc3nc2cc1N` the figure was -98.1%; with `CC1C/C(=N/NC(=O)c2cccc(F)c2)c2ccc(O)cc2C1` (configuration not stated), -63.8%; with `CNC(=O)CN1C(=O)c2ccccc2S1(=O)=O`, 14%.
With `COc1ccc(-c2csc(Cc3nnc4n3CCCCC4)n2)cc1OC` the figure was -2.63%; with `CCN1CCn2c3c(c4cc(C)ccc42)CCCC31` (configuration not stated), 32.6%.
With `CCc1oc2ccccc2c1C(=O)c1cc(Br)c(O)c(Br)c1`, the activity change, negative = inhibition was -16.5%.
For `Cc1cccc(NNC(=O)C(=O)NNc2cccc(C)c2)c1` the value was -2.1%.
With `COC(=O)c1c(N)sc2c1CC(C)(C)OC2`, the activity change, negative = inhibition turned out to be 0.616%.
With `Cc1ccc(N(C)S(=O)(=O)c2cccc(C(=O)Nc3nnc(C4CC4)s3)c2)cc1` the figure was 41.9%; with `CCSc1nnc(NC(=O)C2CCCN(S(=O)(=O)c3cnc[nH]3)C2)s1` (configuration not stated), 4.79%.
For the compound `Cc1cc(C)cc(N(CC(=O)NCc2ccco2)S(=O)(=O)c2c(C)noc2C)c1`, the activity change, negative = inhibition was -11.1%.
For `Cc1cc(C(=O)Nc2nc3c(C)cccc3s2)c(C)o1` the value was -29%; for `COc1cccc(CNc2nc3ccccc3n2CCN2CCCCC2)c1`, 73.7%.
As to `Cc1[nH]oc(=O)c1N=Nc1c(Cl)cccc1Cl`, the activity change, negative = inhibition was -48.5%.
For `O=S(=O)(c1cccs1)n1cnc2ccccc21` the value was -2.54%; for `Cc1cc(Cc2ccc(N)c(C)c2)ccc1N`, 12.8%; for `C=CCSc1nnc2c(n1)OC(c1ccco1)Nc1ccccc1-2` (configuration not stated), -91.3%.
For `COC(=O)c1ccn(CC(=O)NC2CCCCC2)n1` the value was -5.32%.
Regarding `COc1cc(C(=S)NC2CCCCC2)ccc1O`, the activity change, negative = inhibition is 99.8%.
